Measured values reported in PubChem BioAssay AID2284166 (EPA ToxCast).
Inconclusive results are not listed. The source made the active and inactive calls. How the source made its calls: active means hit-call score of the fitted dose curve at least 0.9, where 1 is the maximum; inactive means score below 0.9.

The compounds below were run against Neuropeptide Y receptor type 2 (Homo sapiens) (UniProt P49146) (assay: ERF_FR_GPCR_hNPY2R: Eurofins (ERF) G Protein-Coupled Receptor (GPCR) Radioligand Binding LeadHunter Assay for human Neuropeptide Y Receptor Y2 Agoniam).
Method: ERF_FR_GPCR_hNPY2R is a biochemical, single-readout assay that uses extracted gene-proteins in a cell-free assay. Measurements were taken 1 hour after chemical dosing in a 96-well plate. See Y2 Human Neuropeptide Y GPCR Binding (Agonist Radioligand) Assay, Cerep.ERF_FR_GPCR_hNPY2R is an assay component calculated from the ERF_FR_GPCR_hNPY2R assay. It is designed to measure radioligand binding using a type of binding reporter as detected by scintillation counting with radiometry technology.Data from the assay component ERF_FR_GPCR_hNPY2R was analyzed at the assay endpoint, ERF_FR_GPCR_hNPY2R, in the positive analysis fitting direction relative to DMSO as the negative control and baseline of activity. Using a type of binding reporter, gain-of-signal activity can be used to understand changes in binding as they relate to gene NPY2R. To generalize the intended target to other relatable targets, this assay endpoint is annotated to the gpcr intended target family, where the subfamily is neuropeptide Y.
Human cells are incubated for 60 minutes at 37 C with [125I]peptide YY ligand (0.015 nM) and NYP as control inhibitor. Test Sample Requirements: Minimum for 1) Screen: 60 ul of 10 mM stock -OR- 1 mg (pre-weighed) for 10 uM final testing. 2) Dose Response: 90 ul of 10 mM stock -OR- 1 mg (pre-weighed) for a top concentration at 10 uM.

Neuropeptide Y receptor type 2 (Homo sapiens), sequence (P49146 whole entry, looked up): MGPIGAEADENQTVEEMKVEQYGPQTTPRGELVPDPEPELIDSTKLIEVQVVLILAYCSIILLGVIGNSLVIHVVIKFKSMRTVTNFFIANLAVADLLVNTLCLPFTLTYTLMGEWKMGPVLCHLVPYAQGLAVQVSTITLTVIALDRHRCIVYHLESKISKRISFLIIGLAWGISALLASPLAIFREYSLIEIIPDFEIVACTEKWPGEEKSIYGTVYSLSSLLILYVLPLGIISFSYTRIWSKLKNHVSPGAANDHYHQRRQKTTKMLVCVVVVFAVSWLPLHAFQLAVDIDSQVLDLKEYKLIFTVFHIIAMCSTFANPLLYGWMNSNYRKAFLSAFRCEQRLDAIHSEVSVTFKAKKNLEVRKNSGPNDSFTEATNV

SMILES	outcome
O=C(/C=C/c1ccc(O)cc1)CC(=O)/C=C/c1ccc(O)cc1	inactive
